In PubChem BioAssay (Tox21):
Values joined by “and” are separate entries in the source; they are usually repeats but may differ in a detail not shown here. Equal entries are not always repeated. Results filed as inconclusive are left out. A structure can be active in one record and inactive in another. Active and inactive are the calls of the source. Unless noted, calls come from the whole dose curve; as a rule, active = well fitted curve in the direction sought with a large enough effect in the repeat runs; inconclusive = weak or mixed curves; inactive = no such curve, though single readings can be large; an effect the other way counts as inactive or inconclusive.

How the values were obtained:
[1] = qHTS assay to identify small molecule antagonists of the estrogen related receptor (ERR) signaling pathway from Tox21 library - cell viability counter screen (AID 1224834); note: nearly all actives have a fitted effect of over 30% in size
How it was run: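 After 17.5 h of compound exposure at 37 C, ERR cells are incubated with CellTiter-Fluor for 30 min and fluorescence intensity serves as the viability measure.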

[2] = target: Luciferin 4-monooxygenase (Photinus pyralis) (UniProt P08659); assay: qHTS assay to identify small molecule inhibitors of firefly luciferase (AID 1224835); note: nearly all actives have a fitted effect of over 25% in size; note: potency is the fitted concentration of half-maximal effect
How it was run: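 Biochemical qHTS: compounds run as interplate titrations against purified firefly enzyme, with D-luciferin and ATP each at its KM concentration. Light output recorded by CCD imaging.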

[3] = qHTS assay to identify small molecule agonists of the constitutive androstane receptor (CAR) signaling pathway - cell viability counter screen (AID 1224836); note: series mostly up to about 92 µM; nearly all actives have a fitted effect of over 45% in size
How it was run: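 Viability read-out: CellTiter-Fluor fluorescence after 23 h compound exposure at 37 C/5% CO2 in double-stable HepG2-CYP2B6-hCAR cells, with PK11195 present at 0.75 uM final; compounds tested in 15-point titration.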

[4] = qHTS assay to identify small molecule antagonists of the constitutive androstane receptor (CAR) signaling pathway - cell viability counter screen (AID 1224837); note: series mostly up to about 92 µM; nearly all actives have a fitted effect of over 45% in size
How it was run: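 Counter screen run in HepG2-CYP2B6-hCAR cells: 4 hr settle, compound titration (15 concentrations) with 50 nM CITCO, 23 hr at 37 C/5% CO2, CellTiter-Fluor fluorescence.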

[5] = target: Nuclear receptor subfamily 1 group I member 3 (Homo sapiens) (UniProt Q14994); assay: qHTS assay to identify small molecule antagonists of the constitutive androstane receptor (CAR) signaling pathway (AID 1224838);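 note: HepG2 cells stably expressing hCAR with CYP2B6 luciferase reporter stimulated by CITCO; nearly all actives have a fitted effect of over 40% in size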; note: potency is the fitted concentration of half-maximal effect
How it was run: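 Cell line: HepG2 double-stable for hCAR and CYP2B6-2.2kb reporter. Agonist: CITCO, 50 nM final. Compounds: 15 concentrations, 24 h, 37 C. Detection: ONE-Glo luminescence.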

[6] = target: Nuclear receptor subfamily 1 group I member 3 (Homo sapiens) (UniProt Q14994); assay: qHTS assay to identify small molecule agonists of the constitutive androstane receptor (CAR) signaling pathway (AID 1224839); note: nearly all actives have a fitted effect of over 15% in size; note: potency is the fitted concentration of half-maximal effect;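 for activation: HepG2 cells stably carrying human CAR and a CYP2B6 luciferase reporter; series mostly up to about 92 µM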
How it was run: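 Luminescence read-out (ONE-Glo, 30 min, room temperature) from double-stable HepG2-CYP2B6-hCAR cells exposed 24 h to 15-point compound series in presence of 0.75 uM PK11195 final.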

[7] = qHTS assay to identify small molecule antagonists of the estrogen related receptor signaling pathway with the pleiotropic PPARgamma coactivator (PGC) from Tox21 10K library - cell viability counter screen (AID 1224840; active = well fitted cell-killing curve with a large enough effect in the repeat runs, not every such curve was filed as active; note: nearly all actives have a fitted effect of over 40% in size)
How it was run: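 Following seeding of 2,000 PGC/ERR cells/well and 6 hours' incubation, test compounds were delivered in DMSO. The plates then sat 17.5 hours at 37 C before a fluorogenic live-cell protease reagent (CellTiter-Fluor) was read after 30 min.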

[8] = target: Thyrotropin receptor (Homo sapiens) (UniProt P16473); assay: qHTS assay to identify small molecule agonists of the thyroid stimulating hormone receptor (TSHR) signaling pathway (AID 1224843; calls by dose curve; note: nearly all actives have a fitted effect of over 45% in size)
How it was run: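 TSHR-HEK293 cells in agonist mode, 30 min room-temperature step, then cAMP measured by competitive HTRF (cAMP-d2 with anti-cAMP cryptate) after 1 h at room temperature. Tested at 15 concentrations in triplicate.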

[9] = qHTS assay to identify small molecule agonists of the hypoxia (HIF-1) signaling pathway - cell viability counter screen (AID 1224844; calls by dose curve; note: nearly all actives have a fitted effect of over 50% in size; note: potency is the fitted concentration of half-maximal effect)
How it was run: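 Cells (HRE-bla ME-180, 2,000 per well) sat 5 hrs at 37C, got compound for 17 hrs, were read for CCF4-AM FRET, and were finally lysed with CellTiter-Glo for a 30 min room-temperature luminescence read.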

[10] = qHTS assay to identify small molecule agonists of H2AX (AID 1224845; active = well fitted activation curve with a large enough effect in the signal ratio in the repeat runs, not every such curve was filed as active; the % refers to the signal ratio)
How it was run: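 Wild-type CHO-K1 cells, plated overnight, exposed 3hr at 37C to 15 concentrations (0.76% DMSO final). Lysed, then HTRF anti-pH2AX (S139) cryptate and anti-H2AX-d2 antibodies, 24 hr room temperature; 665/620 nm emission read.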

[11] = qHTS assay to identify small molecule agonists of the hypoxia (HIF-1) signaling pathway (AID 1224846; active = well fitted activation curve with a large enough effect in the signal ratio in the repeat runs, not every such curve was filed as active; the % refers to the signal ratio)
How it was run: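 A low-serum medium (0.5% dialyzed FBS) holding 2,000 HRE-bla ME-180 cells per well is preincubated for 5 hrs, dosed with compounds by pintool, and kept a further 17 hrs at 37C, 5% CO2 before CCF4-AM FRET detection of beta-lactamase.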

[12] = qHTS assay to identify small molecule agonists of H2AX - cell viability counter screen (AID 1224847; calls by dose curve; note: top concentration of the series differs between compounds; nearly all actives have a fitted effect of over 30% in size)
How it was run: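 CHO-K1 wt, 1000 cells/well, o/n 37C; cpds 15 conc, 3 h 37C, 0.76% DMSO; CellTiter-Glo, 30 min RT, luminescence.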

[13] = qHTS RealTime-Glo MT Cell Viability Assay in HepG2 cells - 24 hour (AID 1224867); note: nearly all actives have a fitted effect of over 50% in size
How it was run: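 Tox21 10K library screened in qHTS format on HepG2 cells carrying RealTime-Glo reagents. Compounds were added after a 5 h preincubation, and the luminescent signal from continuous culture was measured repeatedly during 40 h treatment.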

[14] = qHTS RealTime-Glo MT Cell Viability Assay in HEK293 cells - 32 hour (AID 1224868); note: nearly all actives have a fitted effect of over 50% in size; note: potency is the fitted concentration of half-maximal effect
How it was run: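 Luminescence generated by NanoLuc from substrate produced by living HEK293 cells served as the viability signal. Each value reflects the reading at its stated time point during continuous 40 h compound exposure at 37 C.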

[15] = A CellTox Green Cytotoxicity Assay to monitor cytotoxicity in HEK293 cells - 0 hour (AID 1224869); note: nearly all actives have a fitted effect of over 50% in size; note: potency is the fitted concentration of half-maximal effect
How it was run: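 Fluorescence intensity, read at 0, 8, 16, 24, 32 and 40 h of compound treatment, reflected dye binding to DNA of dead HEK293 cells; compounds (23 nL, DMSO) were added 5 h after plating cells with reagent.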

[16] = qHTS assay to identify small molecule antagonists of the estrogen related receptor signaling pathway with the pleiotropic PPARgamma coactivator (PGC) from Tox21 10K library (AID 1224841; call rule not given here; note: potency is the fitted concentration of half-maximal effect)
How it was run: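 qHTS antagonist format: PGC/ERR cells, 2k/well, compound in DMSO by pin transfer after 6 h attachment, 18 h treatment at 37 C, One-Glo luminescence read at 30 min.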

[17] = qHTS assay to identify small molecule agonists of the estrogen related receptor signaling pathway with the pleiotropic PPARgamma coactivator (PGC) from Tox21 10K library (AID 1224842); note: nearly all actives have a fitted effect of over 15% in size
How it was run: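 PGC/ERR reporter cell line, 2,000 cells per well, incubated 6 h at 37 C before 23 nL compound in DMSO was added. After 18 h at 37 C, One-Glo luminescence read following 30 min at room temperature.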

[18] = qHTS assay to identify small molecule antagonists of the estrogen related receptor (ERR) signaling pathway from Tox21 library (AID 1224848); note: nearly all actives have a fitted effect of over 50% in size; note: potency is the fitted concentration of half-maximal effect
How it was run: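 ERR reporter cell line (from NTP) seeded 2,000 cells/well, rested 6 h at 37 C/5% CO2, then pin-dosed with compounds in DMSO. After 18 h at 37 C, ONE-Glo added; luminescence read after 30 min at room temperature.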

[19] = qHTS assay to identify small molecule agonists of the estrogen related receptor signaling pathway with the pleiotropic PPARgamma coactivator (PGC) (AID 1224823)
How it was run: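 Steps: plate PGC/ERR cells at 2,000 cells/well; incubate 6 h, 37 C/5% CO2; pin-transfer compounds (DMSO); incubate 18 h, 37 C; add One-Glo; 30 min RT; read luminescence.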

Measured: Potency

Sequence of Nuclear receptor subfamily 1 group I member 3 (Homo sapiens) (Q14994 whole entry, looked up): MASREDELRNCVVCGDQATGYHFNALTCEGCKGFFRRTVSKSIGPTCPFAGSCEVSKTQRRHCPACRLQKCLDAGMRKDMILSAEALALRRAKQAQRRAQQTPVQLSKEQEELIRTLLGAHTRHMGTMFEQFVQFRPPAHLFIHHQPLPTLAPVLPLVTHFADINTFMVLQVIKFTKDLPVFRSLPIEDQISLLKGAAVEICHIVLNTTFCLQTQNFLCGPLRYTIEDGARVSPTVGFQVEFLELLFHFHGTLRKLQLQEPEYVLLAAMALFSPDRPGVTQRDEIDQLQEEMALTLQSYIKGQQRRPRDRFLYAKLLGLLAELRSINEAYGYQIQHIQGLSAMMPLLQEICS
Sequence of Luciferin 4-monooxygenase (Photinus pyralis) (P08659 whole entry, looked up): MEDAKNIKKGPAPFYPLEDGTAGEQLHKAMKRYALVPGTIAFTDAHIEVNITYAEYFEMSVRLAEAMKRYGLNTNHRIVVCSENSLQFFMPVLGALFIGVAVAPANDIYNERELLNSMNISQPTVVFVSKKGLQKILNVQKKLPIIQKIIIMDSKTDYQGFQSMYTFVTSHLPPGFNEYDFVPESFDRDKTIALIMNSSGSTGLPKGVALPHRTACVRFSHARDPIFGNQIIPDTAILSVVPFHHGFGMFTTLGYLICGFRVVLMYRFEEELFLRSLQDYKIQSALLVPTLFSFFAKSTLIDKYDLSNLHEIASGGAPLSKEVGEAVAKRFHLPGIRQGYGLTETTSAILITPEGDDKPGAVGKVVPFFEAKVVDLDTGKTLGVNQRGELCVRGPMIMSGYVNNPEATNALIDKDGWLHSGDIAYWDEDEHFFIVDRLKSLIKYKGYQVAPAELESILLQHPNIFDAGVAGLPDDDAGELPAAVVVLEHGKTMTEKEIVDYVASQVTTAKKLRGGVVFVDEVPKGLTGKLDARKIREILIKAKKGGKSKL
Sequence of Thyrotropin receptor (Homo sapiens) (P16473 whole entry, looked up): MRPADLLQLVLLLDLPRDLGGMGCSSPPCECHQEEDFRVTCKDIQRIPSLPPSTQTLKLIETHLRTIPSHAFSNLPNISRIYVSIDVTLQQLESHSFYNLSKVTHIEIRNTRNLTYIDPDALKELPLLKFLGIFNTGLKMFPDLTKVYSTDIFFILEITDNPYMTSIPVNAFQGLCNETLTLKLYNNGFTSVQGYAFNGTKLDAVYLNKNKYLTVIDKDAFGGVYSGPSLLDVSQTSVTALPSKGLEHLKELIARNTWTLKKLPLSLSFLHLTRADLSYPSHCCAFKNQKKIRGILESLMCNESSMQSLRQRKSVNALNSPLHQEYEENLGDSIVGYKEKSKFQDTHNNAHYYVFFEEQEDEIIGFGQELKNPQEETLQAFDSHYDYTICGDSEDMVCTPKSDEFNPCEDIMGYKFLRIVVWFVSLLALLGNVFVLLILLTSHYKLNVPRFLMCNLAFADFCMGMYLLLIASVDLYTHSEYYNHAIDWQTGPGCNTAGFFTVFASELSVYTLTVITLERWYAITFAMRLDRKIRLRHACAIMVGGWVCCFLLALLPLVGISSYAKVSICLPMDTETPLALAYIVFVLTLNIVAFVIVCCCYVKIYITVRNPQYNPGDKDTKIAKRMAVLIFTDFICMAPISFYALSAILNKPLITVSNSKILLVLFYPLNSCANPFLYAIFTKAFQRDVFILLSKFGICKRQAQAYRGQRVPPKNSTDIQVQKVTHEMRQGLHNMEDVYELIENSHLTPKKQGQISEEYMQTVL

COc1ccccc1NC(=O)CC(C)=O
not listed: [16] | [17] | [18] | [19]
inactive: all other assays above

COc1cc(O)c(C(=O)c2ccccc2)cc1S(=O)(=O)O
not listed: [16] | [17] | [18] | [19]
inactive: all other assays above

C1CNCCN1
not listed: [16] | [17] | [18] | [19]
inactive: all other assays above

CCCCCCCCOc1ccc(C(=O)c2ccccc2)c(O)c1
active: [5] 7.5 µM
not listed: [19]
inactive: all other assays above

CCCCCCCCCCCCCCCCCC(=O)OCC(O)CO (stereo not given)
not listed: [16] | [17] | [18] | [19]
inactive: all other assays above

C[C@]12CC[C@@H]3c4ccc(O)cc4C[C@@H](CCCCCCCCCS(=O)CCCC(F)(F)C(F)(F)F)[C@H]3[C@@H]1CC[C@@H]2O (stereo not given in full)
active: [16] 19.3 µM and 6.39 µM | [18] 6.85 µM and 5.7 µM and 5.96 µM | [14] 43.6 µM
not listed: [1]
inactive: all other assays above

COC(=O)c1ccc(C=O)cc1
not listed: [8] | [19]
inactive: all other assays above

O=C1CCCCCN1
not listed: [19]
inactive: all other assays above

Cc1c(N(C)CS(=O)(=O)O)c(=O)n(-c2ccccc2)n1C
not listed: [16] | [17] | [18] | [19]
inactive: all other assays above

CC1=C(/C=C/C(C)=C/C=C/C(C)=C/C(=O)O)C(C)(C)CCC1
active: [2] 39.9 µM and 27.5 µM | [6] 27.3 µM and 24.3 µM and 10.6 µM | [9] 49 µM
not listed: [8] | [11] | [16] | [17] | [18] | [19]
inactive: all other assays above

CN(C)Cc1cc(CN(C)C)c(O)c(CN(C)C)c1
not listed: [16] | [17] | [18] | [19]
inactive: all other assays above

c1ccc2[nH]c(-c3cscn3)nc2c1
active: [2] 28.4 µM and 35.6 µM and 17.4 µM | [6] 13.8 µM and 6.11 µM and 7.5 µM
not listed: [16] | [17] | [18] | [19]
inactive: all other assays above

OCCCc1ccccc1
not listed: [19]
inactive: all other assays above

C=CC(=O)NC(C)(C)CS(=O)(=O)O
inactive and 43.6 µM (active): [15]
not listed: [16] | [17] | [18] | [19]
inactive: all other assays above

O=C1OC(c2ccc(O)cc2)(c2ccc(O)cc2)c2ccccc21
active: [6] 60.7 µM and 8.63 µM and 4.73 µM
not listed: [7] | [11] | [16] | [17] | [18] | [19]
inactive: all other assays above
